The whole screen tested about 5,500 compounds, of which about 2,000 (36%) were called active. Roughly 18% stayed inconclusive and do not appear here. No stated cut-off is given here; in the data, active means normalized growth mostly below about 0.91 (no sharp cut-off); inconclusive means no clear call, values can overlap the other calls; inactive means mostly above about 0.92. The list shows a part of the results.
Experiment: chemical genetic growth profiling, strain panel (AID 1159580);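 further: tested at 20 µM; growth read once vehicle control cultures reached saturation at 30 °C; 1 = growth at the plate median or of vehicle wells; lower values mean less growth of the strain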
Conditions: growth OD
[1] = S. cerevisiae deletion strains, locus YAL013W, strain DEP1, active compounds read low
[2] = S. cerevisiae deletion strains, locus YBR229C, strain ROT2, active compounds read low
[3] = S. cerevisiae deletion strains, locus YDL101C, strain DUN1, active compounds read low
[4] = S. cerevisiae deletion strains, locus YDR150W, strain NUM1, active compounds read low
[5] = S. cerevisiae deletion strains, locus YEL061C, strain CIN8, active compounds read low
[6] = S. cerevisiae deletion strains, locus YGR078C, strain PAC10, active compounds read low
[7] = S. cerevisiae deletion strains, locus YHR030C, strain SLT2, active compounds read low
[8] = S. cerevisiae deletion strains, locus YJR043C, strain POL32, active compounds read low
[9] = S. cerevisiae deletion strains, locus YJR075W, strain HOC1, active compounds read low
[10] = S. cerevisiae deletion strains, locus YLR039C, strain RIC1, active compounds read low
[11] = S. cerevisiae deletion strains, locus YLR262C, strain YPT6, active compounds read low
[12] = S. cerevisiae deletion strains, locus YMR263W, strain SAP30, active compounds read low
[13] = S. cerevisiae deletion strains, locus YNL153C, strain GIM3, active compounds read low
[14] = S. cerevisiae deletion strains, locus YNL322C, strain KRE1, active compounds read low
[15] = S. cerevisiae deletion strains, locus YOL006C, strain TOP1, active compounds read low
[16] = S. cerevisiae deletion strains, locus YPL055C, strain LGE1, active compounds read low
[17] = S. cerevisiae deletion strains, locus YPL241C, strain CIN2, active compounds read low
[18] = S. cerevisiae strains, strain wild type, active compounds read low

Measured: normalized growth

CSc1nc(N)nc(N2CCCCC2)n1
inactive: [1] 1 | [2] 1 | [3] 1 | [4] 0.982 | [5] 1 | [6] 1 | [7] 0.951 | S. cerevisiae deletion strains, locus YHR087W, strain rtc3, active compounds read low 1 | [8] 1 | [9] 1 | [10] 1.01 | S. cerevisiae deletion strains, locus YLR058C, strain SHM2 (second series), active compounds read low 1.02 | S. cerevisiae deletion strains, locus YLR085C, strain ARP6, active compounds read low 0.936 | [11] 1.02 | S. cerevisiae deletion strains, locus YML094W, strain GIM5, active compounds read low 0.944 | S. cerevisiae deletion strains, locus YMR219W, strain ESC1, active compounds read low 1.01 | [12] 1.02 | [13] 0.99 | S. cerevisiae deletion strains, locus YNL298W, strain CLA4 (second series), active compounds read low 1.02 | [14] 1 | S. cerevisiae deletion strains, locus YNR030W, strain Alg12, active compounds read low 1.01 | [15] 0.812 | [16] 0.939 | [17] 0.935 | S. cerevisiae deletion strains, locus YPR135W, strain CTF4, active compounds read low 0.946 | [18] 1.01

CNC(=O)[C@H]1O[C@@H](n2cnc3c(NCc4ccc(N)cc4)ncnc32)C(O)[C@H]1O (stereo not given in full)
inactive: [1] 0.978 | S. cerevisiae deletion strains, locus YAL040C, strain CLN3, active compounds read low 0.991 | S. cerevisiae deletion strains, locus YER002W, strain NOP16, active compounds read low 1.02 | [6] 0.986 | S. cerevisiae deletion strains, locus YNL175C, strain NOP13, active compounds read low 1.02 | S. cerevisiae deletion strains, locus YNL197C, strain WHI3, active compounds read low 1.01 | S. cerevisiae deletion strains, locus YNL224C, strain SQS1, active compounds read low 1.02 | S. cerevisiae deletion strains, locus YOR083W, strain WHI5 (second series), active compounds read low 0.995

NCC1OC(OC2C(CO)OC(OC3C(O)C(N)CC(N)C3OC3OC(CO)C(O)CC3N)C2O)C(N)C(O)C1OC1OC(CO)C(O)C(O)C1O (stereo not given)
inactive: [1] 0.997 | S. cerevisiae deletion strains, locus YBR021W, strain FUR4, active compounds read low 1.17 | [2] 0.999 | S. cerevisiae deletion strains, locus YCL029C, strain bik1, active compounds read low 0.977 | S. cerevisiae deletion strains, locus YDL035C, strain GPR1, active compounds read low 0.996 | S. cerevisiae deletion strains, locus YDL074C, strain BRE1, active compounds read low 0.993 | [3] 0.992 | S. cerevisiae deletion strains, locus YDL134C, strain PPH21, active compounds read low 1.01 | S. cerevisiae deletion strains, locus YDL185W, strain tfp1, active compounds read low 0.958 | S. cerevisiae deletion strains, locus YDL192W, strain arf1, active compounds read low 0.984 | S. cerevisiae deletion strains, locus YDR101C, strain arx1, active compounds read low 0.978 | [4] 0.991 | S. cerevisiae deletion strains, locus YDR162C, strain NBP2, active compounds read low 0.992 | S. cerevisiae deletion strains, locus YDR318W, strain mcm21, active compounds read low 0.997 | S. cerevisiae deletion strains, locus YDR388W, active compounds read low 0.998 | S. cerevisiae deletion strains, locus YDR502C, strain sam2, active compounds read low 0.988 | [5] 0.995 | S. cerevisiae deletion strains, locus YER110C, active compounds read low 0.986 | S. cerevisiae deletion strains, locus YER155C, strain BEM2, active compounds read low 0.995 | S. cerevisiae deletion strains, locus YER167W, strain BCK2, active compounds read low 0.997 | S. cerevisiae deletion strains, locus YGL078C, strain dbp3, active compounds read low 0.997 | S. cerevisiae deletion strains, locus YGL086W, strain mad1, active compounds read low 1.01 | S. cerevisiae deletion strains, locus YGL248W, strain PDE1, active compounds read low 0.996 | [6] 0.974 | S. cerevisiae deletion strains, locus YGR135W, strain pre9, active compounds read low 0.993 | S. cerevisiae deletion strains, locus YGR229C, strain SMI1, active compounds read low 0.991 | S. cerevisiae deletion strains, locus YGR252W, strain gcn5, active compounds read low 1.18 | [7] 0.993 | S. cerevisiae deletion strains, locus YHR079C, strain IRE1 (second series), active compounds read low 0.986 | S. cerevisiae deletion strains, locus YHR094C, strain hxt1, active compounds read low 0.975 | S. cerevisiae deletion strains, locus YHR129C, strain ARP1, active compounds read low 0.988 | S. cerevisiae deletion strains, locus YHR200W, strain rpn10, active compounds read low 0.993 | S. cerevisiae deletion strains, locus YIL066C, strain RNR3, active compounds read low 0.987 | S. cerevisiae deletion strains, locus YIL073C, strain SPO22, active compounds read low 0.899 | S. cerevisiae deletion strains, locus YIL125W, strain kgd1, active compounds read low 0.995 | S. cerevisiae deletion strains, locus YIR030C, strain dcg1, active compounds read low 0.988 | S. cerevisiae deletion strains, locus YJL095W, strain BCK1, active compounds read low 0.982 | S. cerevisiae deletion strains, locus YJL134W, strain LCB3, active compounds read low 0.992 | S. cerevisiae deletion strains, locus YJL168C, strain set2, active compounds read low 0.986 | S. cerevisiae deletion strains, locus YJL187C, strain SWE1 (second series), active compounds read low 0.988 | [8] 0.992 | [9] 0.98 | S. cerevisiae deletion strains, locus YKL009W, strain mrt4, active compounds read low 0.976 | S. cerevisiae deletion strains, locus YKL068W, active compounds read low 0.978 | S. cerevisiae deletion strains, locus YKL085W, strain MDH1 (second series), active compounds read low 0.983 | S. cerevisiae deletion strains, locus YKL085W, strain MDH1, active compounds read low 0.983 | S. cerevisiae deletion strains, locus YKL190W, strain CNB1, active compounds read low 0.995 | S. cerevisiae deletion strains, locus YKR001C, strain vps1, active compounds read low 0.991 | [10] 0.944 | S. cerevisiae deletion strains, locus YLR058C, strain SHM2, active compounds read low 0.999 | S. cerevisiae deletion strains, locus YLR102C, strain apc9, active compounds read low 0.997 | [11] 0.916 | S. cerevisiae deletion strains, locus YLR268W, strain sec22, active compounds read low 0.962 | S. cerevisiae deletion strains, locus YLR330W, strain CHS5, active compounds read low 0.985 | S. cerevisiae deletion strains, locus YLR342W, strain FKS1 (second series), active compounds read low 1.07 | S. cerevisiae deletion strains, locus YLR371W, strain rom2, active compounds read low 0.986 | S. cerevisiae deletion strains, locus YLR418C, strain cdc73, active compounds read low 1 | S. cerevisiae deletion strains, locus YML016C, strain PPZ1, active compounds read low 1.01 | S. cerevisiae deletion strains, locus YML032C, strain rad52, active compounds read low 0.981 | S. cerevisiae deletion strains, locus YML124C, strain tub3, active compounds read low 1.01 | S. cerevisiae deletion strains, locus YMR078C, strain ctf18, active compounds read low 0.993 | S. cerevisiae deletion strains, locus YMR223W, strain ubp8, active compounds read low 1.03 | [12] 0.985 | S. cerevisiae deletion strains, locus YMR307W, strain GAS1, active compounds read low 1.11 | S. cerevisiae deletion strains, locus YNL067W, strain RPL9B, active compounds read low 0.976 | S. cerevisiae deletion strains, locus YNL128W, strain TEP1, active compounds read low 0.994 | [13] 0.988 | S. cerevisiae deletion strains, locus YNL233W, strain BNI4, active compounds read low 1 | S. cerevisiae deletion strains, locus YNL250W, strain rad50, active compounds read low 1 | S. cerevisiae deletion strains, locus YNL271C, strain bni1, active compounds read low 0.985 | S. cerevisiae deletion strains, locus YNL298W, strain CLA4, active compounds read low 0.984 | S. cerevisiae deletion strains, locus YNL307C, strain MCK1, active compounds read low 1 | [14] 0.995 | S. cerevisiae deletion strains, locus YNR052C, strain pop2, active compounds read low 0.991 | [15] 0.948 | S. cerevisiae deletion strains, locus YOL012C, strain htz1 1.18 | S. cerevisiae deletion strains, locus YOL147C, strain pex11, active compounds read low 0.998 | S. cerevisiae deletion strains, locus YOR061W, strain CKA2, active compounds read low 0.997 | S. cerevisiae deletion strains, locus YOR069W, strain VPS5, active compounds read low 1 | S. cerevisiae deletion strains, locus YOR136W, strain idh2, active compounds read low 0.986 | S. cerevisiae deletion strains, locus YOR144C, strain elg1, active compounds read low 0.985 | S. cerevisiae deletion strains, locus YOR184W, strain ser1, active compounds read low 0.97 | S. cerevisiae deletion strains, locus YOR316C, strain cot1, active compounds read low 0.965 | [16] 0.966 | [17] 0.997 | S. cerevisiae deletion strains, locus YPR119W, strain clb2, active compounds read low 0.999 | S. cerevisiae deletion strains, locus YPR141C, strain kar3, active compounds read low 0.985 | S. cerevisiae deletion strains, locus YPR163C, strain tif3, active compounds read low 0.983 | S. cerevisiae deletion strains, locus YPR167C, strain met16, active compounds read low 0.981 | S. cerevisiae deletion strains, strain wtn01, active compounds read low 0.954 | [18] 1

Source: PubChem BioAssay AID1159580 (chemical genetic matrix, 2015)
